EBNA-1 inhibitor: blocks EBNA-1 binding to DNA. EBNA-1 DNA binding, fluorescence polarization. inhibition, % at 14.8 µM. actives 0.34% (n = 300,000); in the data active = inhibition above about 28%
GSTO1 counter: blocks human GSTO1 in RBBP9 counter-screen | P78417 | actives 1.1% (n = 300,000) | inhibition, % at 5.96 µM | AID 1974 | recombinant GSTO1, activity-based probe fluorescence polarization;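 active = inhibition above the campaign mean inhibition plus 3 SD, cut at about 35% in these data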;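 also: 0% = GSTO1-1 with DMSO and 100% = wells lacking GSTO1-1 enzyme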
ZTA DNA inh: blocks Epstein-Barr virus ZTA, an EBNA-1 counter-screen | actives 0.15% (n = 320,000) | ZTA-DNA binding, fluorescence polarization | P03206 | inhibition, % at 11 µM; in the data active = inhibition above about 33%
LYPLA1 inh: counter-screen for PME1 inhibitors: inhibitors of human LYPLA1; O75608; recombinant LYPLA1, FP-Rh probe fluorescence polarization; actives 0.16% (n = 320,000); AID 2174; inhibition, % at 5.9 µM;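 active = inhibition above the mean of all tested compounds plus 3 SD, set per campaign, cut at about 14% in these data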;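 also: inhibitors block serine hydrolase probe labeling of LYPLA1 so polarization falls; 0% = enzyme with DMSO and 100% = wells lacking LYPLA1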
Target sequence (O75608 whole entry, looked up): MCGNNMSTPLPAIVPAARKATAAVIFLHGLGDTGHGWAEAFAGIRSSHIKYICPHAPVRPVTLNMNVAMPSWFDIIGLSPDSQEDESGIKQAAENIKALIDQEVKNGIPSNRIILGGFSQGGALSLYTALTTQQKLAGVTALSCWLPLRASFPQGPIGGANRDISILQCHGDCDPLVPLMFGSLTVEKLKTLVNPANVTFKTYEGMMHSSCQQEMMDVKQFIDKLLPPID
PAD4 inh: inhibitors of human PAD4. inhibition, % at 6.36 µM. actives 0.41% (n = 330,000). recombinant PAD4, RCA probe fluorescence polarization. AID 485272. Q9UM07;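 active = percent inhibition above a cutoff equal to the mean of all tested compounds plus 3 SD, cut at about 15% in these data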;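 also: 0% = PAD4 with RCA probe and DMSO and 100% = probe without PAD4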
LYPLA2 counter: blocks human lysophospholipase 2, a PME1 counter-screen. O95372. recombinant LYPLA2, FP-Rh probe fluorescence polarization. inhibition, % at 5.9 µM. actives 0.38% (n = 320,000);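 active = inhibition above the screen-wide mean plus 3 SD, limit set per campaign, cut at about 26% in these data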;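 also: 0% = LYPLA2 with DMSO and 100% = wells lacking LYPLA2 enzyme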
Target sequence (O95372 whole entry, looked up): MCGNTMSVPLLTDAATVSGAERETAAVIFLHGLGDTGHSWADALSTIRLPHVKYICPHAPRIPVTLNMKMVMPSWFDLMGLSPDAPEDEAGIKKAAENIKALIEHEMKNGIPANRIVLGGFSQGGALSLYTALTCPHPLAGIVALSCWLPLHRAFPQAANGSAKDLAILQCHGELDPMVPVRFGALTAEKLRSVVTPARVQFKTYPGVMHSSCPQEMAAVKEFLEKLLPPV
Numbers without * were called inactive; · = no result given. Compounds with a hit are over-represented: about 1.7% of the library has one in this group of screens.

SMILES | EBNA-1 inhibitor | GSTO1 counter | ZTA DNA inh | LYPLA1 inh | PAD4 inh | LYPLA2 counter
CC1CCCC(NC(=O)NC(=O)CCl)C1C (stereo not drawn) | 7 | 99* | -1 | -1 | -2 | 3
CCOc1cc(/C=C2\SC(=O)N(CC(=O)Nc3ccccc3F)C2=O)cc([N+](=O)[O-])c1O | -4 | 18 | 0 | 4 | 1 | 18
Cc1cc(NC(=O)CSc2nc(=O)cc(N)n2-c2ccc(Cl)cc2)no1 | -8 | 0 | 7 | 0 | -1 | -1
COc1cccc(/C=C/c2[nH]c(=O)[nH]c(=O)c2[N+](=O)[O-])c1O | 9 | 36* | 9 | -1 | 4 | 2
Cc1ccc(S(=O)(=O)N(CC(=O)N(C)C)c2cccc([N+](=O)[O-])c2)cc1 | -12 | 9 | 15 | -2 | -3 | -5
CCc1ccc(NC(=S)Nc2ccc3[nH]c(=O)[nH]c3c2)cc1 | 7 | -3 | 10 | -1 | 1 | 2
CC(C)(C)OC(=O)NCCCCC1=CC2=CC(=O)C(C)(OC(=O)c3cnc4ccccc4n3)C(=O)C2=CO1 (stereo not drawn) | 15 | 19 | 10 | 17* | 11 | 20
O=C(O)C1Nc2c(C(=O)N3CCOCC3)cccc2C2C=CCC12 (stereo not drawn) | 12 | 36* | 14 | -5 | -12 | -10
CC(C)(C)c1ccc(NS(=O)(=O)c2ccc(N)cc2)cc1 | 1 | 36* | -6 | -5 | -3 | 0
CN(C(=O)c1ccc(NC(=O)Cc2cccc([N+](=O)[O-])c2)cc1)C1CCCC1 | · | · | · | · | -2 | ·
CCOC(=O)N1CCN(C(=O)c2ccc3nc(SCc4ccc(F)cc4)n(C)c3c2)CC1 | -13 | -19 | -2 | -28 | -4 | 28*
O=S1(=O)c2ccccc2N=NN1Cc1ccc(Cl)c(Cl)c1 | -11 | 35* | 16 | 1 | -7 | 1
COCc1cccc(C(=O)NC(c2ccccc2)c2ccccc2)c1 | 9 | 0 | 10 | 2 | 2 | -2
CC(C)c1onc(C(=O)NCc2ccccc2)c1[N+](=O)[O-] | 9 | 37* | -7 | -5 | -2 | -7
CCOc1ccc(/C=C/c2[nH]c(=O)[nH]c(=O)c2[N+](=O)[O-])cc1 | 13 | -7 | -1 | -2 | -3 | 2
CN(C1=C(NC(=O)c2ccc(Cl)cc2)C(=O)c2ccccc2C1=O)c1ccccc1 | -7 | 43* | -3 | -5 | -1 | 4
O=C(O)C1OC(Oc2cc3oc(-c4ccccc4)cc(=O)c3c(O)c2O)C(O)C(O)C1O (stereo not drawn) | -1 | 37* | 2 | 2 | -3 | 5
Nc1ccc2c(c1)-c1ccccc1S(=O)(=O)N2 | -8 | 37* | -10 | -4 | 6 | 6
CCN(CC)c1ccc(N)cc1 | · | · | 8 | -6 | -51 | -6
CCCCn1c(CNC(=O)C23CC4CC(CC(C4)C2)C3)nnc1SCC(=O)Nc1nnc(C)s1 | -10 | -3 | 1 | -3 | -1 | 6
CCc1ccc([C@@H]2CC=C(C(=O)O)[C@H](c3ccc(C(C)(C)C)cc3)N2S(=O)(=O)c2ccc(C)cc2)cc1 | · | · | · | · | -4 | ·
Cc1ccc(S(=O)(=O)NCCc2cccs2)cc1 | -3 | 8 | -10 | 3 | 0 | 8
O=C(O)C1=CC(=C(c2ccc(O)c(C(=O)O)c2)c2ccc(O)c(C(=O)O)c2)C=CC1=O | 93* | -82 | 111* | -12 | -47 | -8
COc1ccc(S(=O)(=O)Nc2ccc(Oc3ccsc3C(=O)O)cc2)cc1 | -1 | 35* | 0 | -1 | 0 | -3
COC/C=C/C1=CC2=CC(=O)C(C)(OC(=O)c3cnc4ccccc4n3)C(=O)C2=CN1C1CC1 (stereo not drawn) | -4 | 29 | -2 | 0 | 9 | 6
SMILES | EBNA-1 inhibitor | GSTO1 counter | ZTA DNA inh | LYPLA1 inh | PAD4 inh | LYPLA2 counter
COC(=O)c1ccc(C(=O)NC2CCCc3c2cnn3-c2cc(F)cc(F)c2)nc1 (stereo not drawn) | -6 | 2 | -10 | 1 | 2 | 1
O=[N+]([O-])c1cc(C(F)(F)F)cc([N+](=O)[O-])c1NN=C1CCCCC1 | -4 | 37* | 4 | -4 | -1 | 2
O=C(O)c1ccc(S(=O)(=O)Nc2ccc(O)c(Sc3nc4ccccc4s3)c2)cc1 | -15 | 55* | -5 | -4 | 3 | 2
COc1ccc(-c2cn(Cc3ccc(C(N)=O)cc3)c(CCN)n2)cc1 | 5 | 4 | 17 | -2 | 2 | -6
O=c1ccc2ccc(Oc3ccc(Cl)cc3[N+](=O)[O-])cc2o1 | -7 | 0 | -2 | 11 | 0 | 32*
O=C(CCl)Nc1cccc(S(=O)(=O)N2CCCCCC2)c1 | -5 | 91* | -8 | -2 | 3 | 6
CCCCC1=CC2=CC(=O)C(C)(OC(=O)c3cnc4ccccc4n3)C(=O)C2=CO1 (stereo not drawn) | -2 | 29 | 6 | 23* | 31* | 25
CCCc1cnc(N2CCN(C(=O)c3c(-c4ccccc4)noc3C)CC2)nc1 | 8 | -1 | 7 | 1 | 2 | 5
Cc1cc2ccccc2c(=O)[nH]1 | 12 | -3 | 13 | 0 | -5 | 0
CCOc1cc(C#N)ccc1OCC(=O)N1CCN(C(=O)c2cccs2)CC1 | · | · | 2 | 0 | -2 | 5
Cn1cc(C[C@H](NC(=O)OC(C)(C)C)C(=O)N[C@@H](CO)Cc2ccccc2)c2ccccc21 | 2 | 7 | 11 | -1 | -4 | 1
Oc1ccc(O)c(Cc2nc3ccccc3[nH]2)c1 | -7 | 70* | 1 | -2 | -3 | -9
O=C1/C(=C/c2cccnc2)CCC/C1=C\c1cccnc1 | 8 | 0 | 38* | 1 | 1 | 3
CCCC[n+]1c(C)sc2cc(OC)ccc21 | -7 | 1 | -24 | 3 | 14 | -1
COc1ccc(NC(=O)CCl)cn1 | 5 | 56* | 2 | 1 | 4 | 0
CCN(CC)S(=O)(=O)c1ccc(N=NC2=C(O)CC(C)(C)CC2=O)cc1 | -1 | -3 | -3 | -1 | 1 | 6
COc1cc(/C=C2\S/C(=N/S(=O)(=O)c3ccc(C)cc3)NC2=O)c([N+](=O)[O-])cc1OC | 9 | 28 | 21 | -3 | -14 | 1

Compound activity (PubChem)
